# Data from the supplement of paper PMC8728848.
# This excerpt belongs to a sample that is enriched for the strongest signals.
# B1: Epa1-NP-mutant-D229G (Candida glabrata), Q6VBJ0 (protein)
# chain: MILNPALFLNKCVCIYTTLILLLLTNGGYATSSNDISLASKDPTTFPLGCSPDITTPKKGLSMELYSYDFRKKGSYPCWDAAYLDPNYPRTGYKSHRLLAKVDGVTGNINFYYHATKGCTPQLGHLPASYNYPKPLTMTNFTMLLYGYFRPKVTGFHTFTISADDLLFVNFGAGNAFDCCRRDSSADHFGNYQAYAIWGSKTAKDELTVHLDAGVYYPIRLFYNNREYGGALSFTFKTESNENTVSDFSEYFFSLDDTEEGCPGLISYDSSCASVKTSKIIGIDYHTETPNENLVPITKTIYHLGIPCTGTTTTPLCGSGFYDPLANKCVTINTSSTSSVTKTTSHTTSKEVSFHSSISSQKTLIPKSIPSPYGPIKSQSIPTEMETSSEISSSEYAFSDVISTPSHSPYTKKHSSLNSSSYTSTVIHSLTSYSISQGIFSTSLSEQNITSKSSTDKFSTATSMSNNITQSSIIISQFSTNNENYTTTSMHTSSDKISTETLNNSISTTTSILFSNSSTILKNNTTIISSDKDTHYHPVNPTIVCSTNKTEIICASITQPSISNSNNHWSSSVLKFNSTTVRSTLPSSAGSNETSINVPFSSSTESNTSTSSTSTSNSKMVRSTLPSSAGSNETSISVPFSSSTESNTSTSSTSTSNSKMVRSTLPSSAGSNETSINVPFSSSTESNTSTSSTSTSNSKTVRSTPFSSAGIIMTSLSQRNNKSASSYASSNSKCYNTADSCRKVHSTPSYLLTSSYTSEGVDYDCSLVSTKLKINDTNCVNNKHTTKSCLKTSVTTTIPTLEIKTARKSSSNTIGLHSYPTSSPNKSISSAPIIGYISSFKTIKTASPSYQTSDLTTITTITSLNNPGSTAVENTHESNDKSRKTSSNDISSKHSVIKETKDAVESSNKSHQTNTLKCSSIIIASSSHNSYESLGGTTLTLTLSKVYSPQNNDTLPFLEISEVNPSRTVLPESSKMMQYLTSTEERNKTARNTIATNIVSISTFHFEGEGNAIRMGYTQLLLMLIGIIVMNIGT
# Assays:
# Test in all cases: glycan array binding signal (z-score within array); higher = stronger binding
# Details in all cases: glycan notation: IUPAC condensed, linker removed; mutation: D229G
# [1] = target: Fuc(a1-2)Gal(b1-3)GlcNAc(b1-2)Man(a1-3)[Fuc(a1-2)Gal(b1-3)GlcNAc(b1-2)Man(a1-6)]Man(b1-4)GlcNAc(b1-4)GlcNAc
# How it was run: (§1)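 Columns mapping to the same glycan were averaged after glycan names were converted to IUPAC-condensed notation. The data come from 3228 arrays in the Consortium for Functional Glycomics database, limited to those with an available protein sequence. Binding is reported as a within-array Z-score averaged across arrays of one protein sequence and across linkers.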
# [2] = target: Fuc(a1-2)Gal(b1-3)GlcNAc(b1-3)GalNAc
# How it was run: as §1
# [3] = target: Fuc(a1-2)Gal(b1-3)GlcNAc(b1-3)[Gal(b1-4)GlcNAc(b1-6)]Gal(b1-4)Glc
# How it was run: as §1
# Fuc(a1-2)Gal(b1-4)GlcNAc = target: Fuc(a1-2)Gal(b1-4)GlcNAc
# How it was run: as §1
# [4] = target: Fuc(a1-2)Gal(b1-4)GlcNAc(b1-3)Gal(b1-4)GlcNAc(b1-3)Gal(b1-4)GlcNAc
# How it was run: as §1
# [5] = target: Fuc(a1-2)Gal(b1-4)[Fuc(a1-3)]GlcNAc(b1-3)Gal(b1-4)[Fuc(a1-3)]GlcNAc
# How it was run: as §1
# [6] = target: Fuc(a1-2)Gal3S(b1-4)GlcNAc
# How it was run: as §1
# Fuc(a1-2)Gal6S(b1-4)Glc = target: Fuc(a1-2)Gal6S(b1-4)Glc
# How it was run: as §1
# [7] = target: Fuc(a1-2)[Gal(a1-3)]Gal(b1-3)GlcNAc(b1-2)Man(a1-3)[Fuc(a1-2)[Gal(a1-3)]Gal(b1-3)GlcNAc(b1-2)Man(a1-6)]Man(b1-4)GlcNAc(b1-4)GlcNAc
# How it was run: as §1
# [8] = target: Fuc(a1-2)[Gal(a1-3)]Gal(b1-3)GlcNAc(b1-6)GalNAc
# How it was run: as §1
# [9] = target: Fuc(a1-2)[Gal(a1-3)]Gal(b1-4)GlcNAc(b1-2)Man(a1-3)[Fuc(a1-2)[Gal(a1-3)]Gal(b1-4)GlcNAc(b1-2)Man(a1-6)]Man(b1-4)GlcNAc(b1-4)GlcNAc
# How it was run: as §1
# [10] = target: Fuc(a1-2)[Gal(a1-3)]Gal(b1-4)GlcNAc(b1-6)GalNAc
# How it was run: as §1
# [11] = target: Fuc(a1-2)[Gal(a1-3)]Gal(b1-4)[Fuc(a1-3)]GlcNAc(b1-3)GalNAc
# How it was run: as §1
# [12] = target: Fuc(a1-2)[GalNAc(a1-3)]Gal(b1-4)GlcNAc(b1-2)Man
# How it was run: as §1
# [13] = target: Fuc(a1-2)[GalNAc(a1-3)]Gal(b1-4)GlcNAc(b1-3)[Fuc(a1-2)[GalNAc(a1-3)]Gal(b1-4)GlcNAc(b1-6)]GalNAc
# How it was run: as §1
# [14] = target: Fuc(a1-2)[GalNAc(a1-3)]Gal(b1-4)[Fuc(a1-3)]GlcNAc(b1-3)GalNAc
# How it was run: as §1
# [15] = target: Fuc(a1-3)[Gal(b1-4)]GlcNAc(b1-3)Gal(b1-4)[Fuc(a1-3)]GlcNAc(b1-3)Gal(b1-4)[Fuc(a1-3)]GlcNAc
# How it was run: as §1
# [16] = target: Fuc(a1-3)[Gal3S(b1-4)]GlcNAc6S
# How it was run: as §1
# Gal(a1-3)Gal(b1-3)GlcNAc = target: Gal(a1-3)Gal(b1-3)GlcNAc
# How it was run: as §1
# [17] = target: Gal(a1-3)Gal(b1-3)GlcNAc(b1-2)Man(a1-3)[Gal(a1-3)Gal(b1-3)GlcNAc(b1-2)Man(a1-6)]Man(b1-4)GlcNAc(b1-4)GlcNAc
# How it was run: as §1
# Gal(b1-2)Gal = target: Gal(b1-2)Gal
# How it was run: as §1
# Gal(b1-3)Gal = target: Gal(b1-3)Gal
# How it was run: as §1
# [18] = target: Gal(b1-3)GlcNAc(b1-3)Gal(b1-4)GlcNAc(b1-3)Gal(b1-4)GlcNAc(b1-2)[Gal(b1-3)GlcNAc(b1-3)Gal(b1-4)GlcNAc(b1-3)Gal(b1-4)GlcNAc(b1-6)]Man(a1-6)[Gal(b1-3)GlcNAc(b1-3)Gal(b1-4)GlcNAc(b1-3)Gal(b1-4)GlcNAc(b1-2)Man(a1-3)]Man(b1-4)GlcNAc(b1-4)[Fuc(a1-6)]GlcNAc
# How it was run: as §1
# Gal(b1-3)GlcNAc6S = target: Gal(b1-3)GlcNAc6S
# How it was run: as §1
# [19] = target: Gal(b1-3)[Fuc(a1-4)]GlcNAc(b1-2)Man(a1-3)[Gal(b1-3)[Fuc(a1-4)]GlcNAc(b1-2)Man(a1-6)]Man(b1-4)GlcNAc(b1-4)[Fuc(a1-6)]GlcNAc
# How it was run: as §1
# [20] = target: Gal(b1-4)GlcNAc(b1-2)[Gal(b1-4)GlcNAc(b1-4)]Man(a1-3)[Gal(b1-4)GlcNAc(b1-2)Man(a1-6)]Man(b1-4)GlcNAc(b1-4)GlcNAc
# How it was run: as §1
# [21] = target: Gal(b1-4)GlcNAc(b1-2)[Gal(b1-4)GlcNAc(b1-4)]Man(a1-3)[GlcNAc(b1-4)][Gal(b1-4)GlcNAc(b1-2)Man(a1-6)]Man(b1-4)GlcNAc(b1-4)GlcNAc
# How it was run: as §1
# [22] = target: Gal(b1-4)GlcNAc(b1-3)Gal(b1-3)GalNAc
# How it was run: as §1
# [23] = target: Gal(b1-4)GlcNAc(b1-3)Gal(b1-4)GlcNAc(b1-2)Man(a1-3)[Gal(b1-4)GlcNAc(b1-3)Gal(b1-4)GlcNAc(b1-2)Man(a1-6)]Man(b1-4)GlcNAc(b1-4)[Fuc(a1-6)]GlcNAc
# How it was run: as §1
# [24] = target: Gal(b1-4)GlcNAc(b1-3)Gal(b1-4)GlcNAc(b1-3)Gal(b1-4)GlcNAc(b1-3)Gal(b1-4)GlcNAc(b1-3)Gal(b1-4)GlcNAc(b1-2)[Gal(b1-4)GlcNAc(b1-3)Gal(b1-4)GlcNAc(b1-3)Gal(b1-4)GlcNAc(b1-3)Gal(b1-4)GlcNAc(b1-3)Gal(b1-4)GlcNAc(b1-6)]Man(a1-6)[Gal(b1-4)GlcNAc(b1-3)Gal(b1-4)GlcNAc(b1-3)Gal(b1-4)GlcNAc(b1-3)Gal(b1-4)GlcNAc(b1-3)Gal(b1-4)GlcNAc(b1-2)Man(a1-3)]Man(b1-4)GlcNAc(b1-4)[Fuc(a1-6)]GlcNAc
# How it was run: as §1
# [25] = target: Gal(b1-4)GlcNAc(b1-3)Gal(b1-4)GlcNAc(b1-3)[Gal(b1-4)GlcNAc(b1-3)Gal(b1-4)GlcNAc(b1-6)]GalNAc
# How it was run: as §1
binder,measurement,setting,value
B1,glycan array binding signal (z-score),[1],1.63
same,glycan array binding signal (z-score),[2],0.514
same,glycan array binding signal (z-score),[3],1
same,glycan array binding signal (z-score),Fuc(a1-2)Gal(b1-4)GlcNAc,0.427
same,glycan array binding signal (z-score),[4],-0.455
same,glycan array binding signal (z-score),[5],-1.5
same,glycan array binding signal (z-score),[6],1.12
same,glycan array binding signal (z-score),Fuc(a1-2)Gal6S(b1-4)Glc,-0.521
same,glycan array binding signal (z-score),[7],0.17
same,glycan array binding signal (z-score),[8],0.093
same,glycan array binding signal (z-score),[9],2.01
same,glycan array binding signal (z-score),[10],-0.039
same,glycan array binding signal (z-score),[11],2.93
same,glycan array binding signal (z-score),[12],-0.751
same,glycan array binding signal (z-score),[13],0.092
same,glycan array binding signal (z-score),[14],-0.531
same,glycan array binding signal (z-score),[15],-0.559
same,glycan array binding signal (z-score),[16],2.08
same,glycan array binding signal (z-score),Gal(a1-3)Gal(b1-3)GlcNAc,-0.137
same,glycan array binding signal (z-score),[17],3.6
same,glycan array binding signal (z-score),Gal(b1-2)Gal,-1.18
same,glycan array binding signal (z-score),Gal(b1-3)Gal,-0.801
same,glycan array binding signal (z-score),[18],2.48
same,glycan array binding signal (z-score),Gal(b1-3)GlcNAc6S,1.23
same,glycan array binding signal (z-score),[19],2.15
same,glycan array binding signal (z-score),[20],-1.41
same,glycan array binding signal (z-score),[21],-0.683
same,glycan array binding signal (z-score),[22],0.068
same,glycan array binding signal (z-score),[23],0.671
same,glycan array binding signal (z-score),[24],2.8
same,glycan array binding signal (z-score),[25],2.55
